Assay outcomes as filed in PubChem BioAssay.
Only some compounds are listed: those with a hit (about 1.9% of all), similar ones and a draw of the others.
A1 inh = inhibitors of the anti-apoptotic protein A1, read as caspase activation. caspase activation, % (concentration not given with the values). AID 2462. 0.066% of 330,000 active. MEF A1-2A-BIM cells, Caspase-Glo 3/7 luminescence, 3 h; percent of clofoctol response, vehicle zero;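 active = over half of replicate activation scores above 10%, or exactly half above 10 with the replicate mean above 10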
Vif inh = inhibitors of HIV Vif; 0.35% of 340,000 active; inhibition, % at 7.49 µM; HEK293T cells, Vif self-association by quenched fluorescence, imaging, 24 h; in the data active = inhibition above about 50%, passing the limit was not always enough
INS-1E GSIS act = GLuc luminescence reporter in INS-1E cells, primary screen for activators of glucose-dependent secretion of insulin. INS-1E GLuc reporter insulin secretion, 2-3 h. activation, % at 16.6 µM. 0.61% of 370,000 active;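 active = lowest replicate activation of at least 40%, so every replicate reaches that level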;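 also: 0% = median of neutral control wells and 100% = median of IBMX positive control wells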
dFosB act = enhances mouse delta FosB homodimer DNA binding | activation, % at 25 µM | AID 493131 | P13346 | purified delta FosB, TAMRA-CDK5 oligo fluorescence polarization; percent of positive-control signal above neutral wells | 0.99% of 340,000 active;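 active = mean activation above about 17%, with every replicate also reaching it, limit read from the data, passing the limit was not always enough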
Neddylation inh = inhibitors of human cullin neddylation | inhibition, % at 25 µM | P61081+Q13564 | 0.58% of 360,000 active | AID 651699 | TR-FRET cullin neddylation, biochemical; in the data active = inhibition above about 36%
Target sequence (P61081 whole entry, looked up): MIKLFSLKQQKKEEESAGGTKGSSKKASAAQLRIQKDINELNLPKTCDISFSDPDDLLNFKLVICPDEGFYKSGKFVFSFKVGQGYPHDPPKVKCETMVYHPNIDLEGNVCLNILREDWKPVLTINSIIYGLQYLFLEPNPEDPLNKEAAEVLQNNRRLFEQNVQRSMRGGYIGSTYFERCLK
Target sequence (Q13564 whole entry, looked up): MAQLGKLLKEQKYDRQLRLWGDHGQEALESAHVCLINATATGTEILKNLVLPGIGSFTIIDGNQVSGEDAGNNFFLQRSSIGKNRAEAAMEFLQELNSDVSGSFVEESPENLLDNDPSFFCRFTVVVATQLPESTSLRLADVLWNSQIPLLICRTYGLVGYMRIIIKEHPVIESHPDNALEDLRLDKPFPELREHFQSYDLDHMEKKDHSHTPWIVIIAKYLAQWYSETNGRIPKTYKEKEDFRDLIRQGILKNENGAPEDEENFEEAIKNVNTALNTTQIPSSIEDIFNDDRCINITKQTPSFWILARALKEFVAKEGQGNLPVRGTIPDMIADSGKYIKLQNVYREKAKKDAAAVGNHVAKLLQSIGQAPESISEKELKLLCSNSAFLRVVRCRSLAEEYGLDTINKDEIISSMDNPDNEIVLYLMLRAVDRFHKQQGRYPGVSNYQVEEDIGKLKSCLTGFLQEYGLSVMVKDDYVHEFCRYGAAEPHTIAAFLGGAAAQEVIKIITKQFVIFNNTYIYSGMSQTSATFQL
Numbers without * were called inactive; ? = inconclusive; . = no result shown.

SMILES	A1 inh	Vif inh	INS-1E GSIS act	dFosB act	Neddylation inh
COc1cc(NC(=O)c2ccccc2F)ccc1NC(=O)c1cc2ccccc2o1	14*	8	3	?	.
Cc1ccc(-c2n[nH]c(=S)n2/N=C/c2c(C)nn(-c3ccccc3)c2C)cc1	1	1	203*	-6	4
Cc1ccn2cc(-c3cnoc3C)nc2c1	-5	7	.	2	34
O=C(N=Nc1c(O)[nH]c2ccccc12)c1cc(-c2cccs2)[nH]n1	-5	-4	2	71*	-18
Cc1cc(-c2ccccc2)n2nc(N)nc2n1	0	3	49*	-4	.
COc1ccc(/C=N/n2c(-c3ccc(C)cc3)n[nH]c2=S)cc1OC	0	99*	70	3	-14
C[C@@H]1CCCCO[C@H](CN(C)C(=O)c2ccncc2)[C@H](C)CN([C@H](C)CO)C(=O)c2cc(NC(=O)CCC(F)(F)F)ccc2O1	.	.	1	.	.
c1ccc2c(-c3cncc4ccccc34)cncc2c1	0	-9	27	-11	17
CCOC(=O)CSc1ccc2nnc(-c3cccnc3)n2n1	0	.	7	-10	55*
O=C(Nc1cc(Cl)ccc1Cl)P(=O)(O)c1ccccc1	.	57*	0	6	-5
OCCO	.	55*	.	-1	-8
COCCn1nnnc1CN(CCc1ccccc1)Cc1cc2cc(OC)ccc2[nH]c1=O	2	9	3	-5	.
O=C(C[C@@H]1C=C[C@H](NC(=O)C2CCOCC2)[C@@H](CO)O1)NCC1CC1	.	.	17	.	.
COc1ccc(S(=O)(=O)N2CCC(C(N)=O)(N3CCCCC3)CC2)cc1OC	0	8	71*	-9	0
N#CCCCc1cc2ccccc2cn1	0	1	51*	-3	-8
CC(C)NC(=O)N1C[C@H]2[C@@H](c3ccccc31)[C@H](CO)N2C(=O)Nc1cccc(F)c1	.	.	-8	.	.
O=C(COc1ccc(/C=N/NC(=O)c2cc3ccccc3o2)cc1Cl)Nc1ccccc1	64*	2	.	-23	.
CN(C)C(=O)C[C@H]1CC[C@@H]2[C@@H](COc3ccc(NS(=O)(=O)c4cccc(F)c4)cc3C(=O)N2C)O1	.	.	2	.	.
CCc1cc(=O)oc2cc(OS(C)(=O)=O)ccc12	0	.	.	1	42*
CCOC(=O)C1=C(C)NC(C)=C(C(=O)OCC)C1C(=O)OCC(=O)NC(C)c1ccccc1 (stereo unspecified)	.	.	-17	-14	45*
COc1ccc(NC(=O)N(C)C[C@@H]2Oc3ncc(-c4ccccc4)cc3C(=O)N([C@H](C)CO)C[C@@H]2C)cc1	.	.	-15	.	.
CN(C(=O)c1ccc2c(c1)SC1=NS(=O)(=O)CCN12)C(c1ccccc1)c1ccccc1	0	2	93*	-4	5
CCCCc1c(-c2ccccc2OC)ncn1Cc1ccc(-c2ccccc2)cc1	.	.	-25	.	-3
O=C(C[C@H]1CC[C@H]2[C@@H](COC[C@@H](O)CN2S(=O)(=O)c2cccc(Cl)c2)O1)NC1Cc2ccccc2C1	.	.	-15	.	.
CCN1CCN(C(=S)Nc2ccsc2C(=O)OC)CC1	0	-2	0	7	-9
SMILES	A1 inh	Vif inh	INS-1E GSIS act	dFosB act	Neddylation inh
CCCn1c(=O)c(C(=O)Nc2ncccc2O)c(O)c2ccccc21	1	58*	24	-1	16
COCCOc1ccc(C(F)(F)F)cc1NC(=O)c1ccccc1F	0	7	50*	2	29
Cc1ccc2[nH]c(=O)c(CN(Cc3cccnc3)Cc3nnnn3CC3CCCO3)cc2c1 (stereo unspecified)	.	-7	40	-4	1
COC(=O)C1=C(C)N(Cc2ccc(C(F)(F)F)cc2)C(=NCc2ccccc2)NC1c1ccc(C(F)(F)F)cc1 (stereo unspecified)	.	.	460*	.	.
O=C1N[C@H](c2ccccc2)COCc2cn(nn2)CC[C@H]1Cc1ccc(Cl)cc1	.	.	7	.	.
O=C(CSc1nnc(-c2ccncc2)n1Cc1ccco1)Nc1ccccc1Cl	0	-1	13	-4	4
CO[C@@H]1CN(C)C(=O)c2cc(NC(=O)C3CCC3)ccc2OC[C@H](C)N(C(=O)CN(C)C)C[C@H]1C	.	.	3	.	.
CC1CCc2c(sc(NC(=O)c3ccccc3C(=O)O)c2C#N)C1 (stereo unspecified)	-2	3	3	-4	2
NC(=O)c1c(NC(=O)C2COc3ccccc3O2)sc2c1CCN(Cc1ccccc1)C2 (stereo unspecified)	0	110*	-19	5	16
O=C(Cn1ncc2c([nH]c3ccccc32)c1=O)Nc1cccnc1	0	1	5	5	8
CCC1=Nc2cc(C(=O)NCc3ccco3)ccc2Sc2ccc(C)cc21	0	57*	.	4	5
CC(C)Sc1nc2c(c(=O)[nH]c(=O)n2C)n1Cc1ccc(Cl)cc1	0	-4	77*	-5	-5
C[C@H]1CN([C@@H](C)CO)S(=O)(=O)c2ccc(C#Cc3ccc(F)cc3)cc2O[C@H]1CN(C)C(=O)CN(C)C	.	.	35	.	.
Cc1ccccc1C(=O)Nc1c(C(=O)N2CCCC2)cnn1-c1ccccc1	1	.	8	-7	7
Cc1ccccc1-c1ccc([C@@H]2[C@@H](CO)N3C(=O)CN(C(=O)Nc4ccccc4)C[C@H]23)cc1	.	.	-4	.	.
CCCCc1c(-c2ccc(OC)c(OC)c2)ncn1CCc1ccccc1OC	.	.	-25	.	10
CCc1ccc(N(C2C=CS(=O)(=O)C2)S(=O)(=O)c2ccccc2)cc1 (stereo unspecified)	-1	-15	86*	-4	11
Cc1ccc(NC(=O)Cn2ncc3c([nH]c4ccccc43)c2=O)cc1Cl	0	3	7	55*	-1
COc1cc(/C=C2\SC(=S)N(C(C(=O)O)c3ccccc3)C2=O)ccc1O (stereo unspecified)	0	1	-12	23*	-45
COc1ccc(CCNC(=O)C(=O)c2c(C)n(C)c3ccccc23)cc1OC	0	7	46*	-7	-5
O=C(C1CCC1)N1CC2(C1)[C@H](c1ccccc1)[C@@H](CO)N2CC1CCCC1	.	.	23	.	.
CCOc1ccc(CCNC(=O)CCC(=O)c2cccs2)cc1OCC	-1	24	95*	-6	-5
O=C(CNC(=O)c1ccc(Cl)cc1)OCC(=O)c1ccc2c(c1)OCCO2	0	3	1	-6	-6
CC(C)C(=O)NNC(=O)c1csc(CS(=O)(=O)c2ccc(Cl)cc2)n1	0	-2	.	0	10
C[C@@H]1CN([C@@H](C)CO)C(=O)c2cc(NC(=O)Cc3ccccc3)ccc2O[C@@H](C)CCCCO[C@@H]1CN(C)Cc1ccc2c(c1)OCO2	.	.	-26	.	.
COc1ccc(NC(=O)C2CCCN2S(=O)(=O)c2ccc3c(c2)CC(C)N3C(C)=O)cc1OC (stereo unspecified)	0	-7	101*	-10	-1
